Reference: PubChem BioAssay AID1159580 (chemical genetic matrix, 2015)
Values joined by “and” are separate entries in the source; they are usually repeats but may differ in a detail not shown here. Identical values can stand only once. About 2,000 (36%) of roughly 5,500 compounds were called active. Roughly 18% stayed inconclusive and do not appear here. Rule as the data show it: active = normalized growth mostly below about 0.91 (no sharp cut-off); inconclusive = no clear call, values can overlap the other calls; inactive = mostly above about 0.92. The list shows a part of the results.

Assay: chemical genetic growth profiling, strain panel (AID 1159580);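 also: tested at 20 µM; growth read once vehicle control cultures reached saturation at 30 °C; 1 = growth at the plate median or of vehicle wells; lower values mean less growth of the strain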
Settings: S. cerevisiae deletion strains, growth OD

Measured: normalized growth

COC(=O)C[C@H]1C(C)(C)C(=O)[C@@H]2CC3C4=CC(=O)O[C@@H](c5ccoc5)[C@]4(C)CCC3[C@@]1(C)C2=O (stereo partly drawn)
inactive: locus YAL013W, strain DEP1, active compounds read low 0.98 | locus YAL021C, strain ccr4, active compounds read low 0.967 | locus YAL026C, strain drs2, active compounds read low 0.969 | locus YAL030W, strain snc1, active compounds read low 0.979 | locus YBL061C, strain skt5, active compounds read low 0.985 | locus YBR009C, strain hhf1, active compounds read low 0.985 | locus YBR021W, strain FUR4, active compounds read low 0.998 | locus YBR023C, strain chs3, active compounds read low 0.99 | locus YBR171W, strain sec66, active compounds read low 0.995 | locus YBR229C, strain ROT2, active compounds read low 0.944 | locus YBR231C, strain swc5, active compounds read low 0.998 | locus YBR279W, strain paf1, active compounds read low 0.996 | locus YCL011C, strain gbp2, active compounds read low 0.988 | locus YCL016C, strain dcc1, active compounds read low 0.989 | locus YCL029C, strain bik1, active compounds read low 0.973 | locus YCL061C, strain MRC1, active compounds read low 0.976 | locus YCL069W, strain vba3, active compounds read low 0.99 | locus YCR088W, strain abp1, active compounds read low 0.98 | locus YDL005C, strain med2, active compounds read low 0.978 | locus YDL035C, strain GPR1, active compounds read low 0.959 | locus YDL040C, strain nat1, active compounds read low 0.99 | locus YDL074C, strain BRE1, active compounds read low 0.954 | locus YDL101C, strain DUN1, active compounds read low 0.987 | locus YDL185W, strain tfp1, active compounds read low 0.954 | locus YDL192W, strain arf1, active compounds read low 0.985 | locus YDR001C, strain nth1, active compounds read low 0.975 | locus YDR069C, strain doa4, active compounds read low 0.977 | locus YDR101C, strain arx1, active compounds read low 0.985 | locus YDR137W, strain rgp1, active compounds read low 0.947 | locus YDR159W, strain sac3, active compounds read low 0.97 | locus YDR162C, strain NBP2, active compounds read low 0.96 | locus YDR195W, strain ref2 0.972 | locus YDR297W, strain sur2, active compounds read low 1.05 | locus YDR318W, strain mcm21, active compounds read low 0.98 | locus YDR334W, strain swr1, active compounds read low 0.972 | locus YDR335W, strain msn5, active compounds read low 0.983 | locus YDR388W, active compounds read low 0.988 | locus YDR392W, strain spt3, active compounds read low 0.993 | locus YDR502C, strain sam2, active compounds read low 0.995 | locus YEL003W, strain gim4, active compounds read low 0.989 | locus YEL037C, strain rad23, active compounds read low 0.985 | locus YEL061C, strain CIN8 (second series), active compounds read low 0.982 | locus YEL061C, strain CIN8, active compounds read low 0.978 | locus YER015W, strain faa2, active compounds read low 0.999 | locus YER016W, strain bim1, active compounds read low 0.985 | locus YER110C, active compounds read low 0.964 | locus YER111C, strain swi4, active compounds read low 0.978 | locus YER155C, strain BEM2 (second series), active compounds read low 0.978 | locus YER155C, strain BEM2, active compounds read low 0.995 | locus YER167W, strain BCK2, active compounds read low 0.978 | locus YFR010W, strain ubp6, active compounds read low 0.964 | locus YGL078C, strain dbp3, active compounds read low 0.97 | locus YGL086W, strain mad1, active compounds read low 0.975 | locus YGL167C, strain pmr1, active compounds read low 0.977 | locus YGL173C, strain kem1, active compounds read low 0.982 | locus YGL227W, strain vid30, active compounds read low 0.99 | locus YGL240W, strain doc1, active compounds read low 1 | locus YGL248W, strain PDE1, active compounds read low 0.971 | locus YGL253W, strain hxk2, active compounds read low 0.98 | locus YGR135W, strain pre9, active compounds read low 1.04 | locus YGR252W, strain gcn5, active compounds read low 1.04 | locus YHR013C, strain ard1, active compounds read low 0.983 | locus YHR027C, strain rpn1, active compounds read low 0.979 | locus YHR030C, strain SLT2, active compounds read low 0.979 and 0.991 | locus YHR079C, strain IRE1 (second series), active compounds read low 0.969 | locus YHR079C, strain IRE1, active compounds read low 0.979 | locus YHR094C, strain hxt1, active compounds read low 0.97 | locus YHR129C, strain ARP1, active compounds read low 0.987 | locus YHR142W, strain chs7, active compounds read low 0.983 | locus YHR200W, strain rpn10, active compounds read low 0.981 | locus YIL066C, strain RNR3, active compounds read low 0.952 | locus YIL073C, strain SPO22, active compounds read low 0.957 | locus YIL125W, strain kgd1, active compounds read low 0.982 | locus YIR030C, strain dcg1, active compounds read low 0.985 | locus YJL092W, strain hpr5, active compounds read low 0.981 | locus YJL095W, strain BCK1 (second series), active compounds read low 0.983 | locus YJL095W, strain BCK1, active compounds read low 1.01 and 0.983 | locus YJL115W, strain asf1, active compounds read low 0.964 | locus YJL129C, strain trk1, active compounds read low 0.965 | locus YJL134W, strain LCB3, active compounds read low 0.97 | locus YJL154C, strain vps35, active compounds read low 0.99 | locus YJL164C, strain tpk1, active compounds read low 0.988 | locus YJL166W, strain qcr8, active compounds read low 0.989 | locus YJL168C, strain set2, active compounds read low 0.991 | locus YJL187C, strain SWE1 (second series), active compounds read low 0.993 | locus YJL187C, strain SWE1, active compounds read low 0.998 | locus YJR066W, strain TOR1, active compounds read low 0.943 | locus YKL009W, strain mrt4, active compounds read low 0.956 | locus YKL068W, active compounds read low 0.979 | locus YKL085W, strain MDH1 (second series), active compounds read low 0.986 | locus YKL085W, strain MDH1, active compounds read low 0.986 | locus YKL160W, strain elf1, active compounds read low 0.992 | locus YKL190W, strain CNB1, active compounds read low 0.98 | locus YKR001C, strain vps1, active compounds read low 0.979 | locus YKR026C, strain gcn3, active compounds read low 0.984 | locus YKR091W, strain srl3, active compounds read low 0.984 | locus YLL001W, strain dnm1, active compounds read low 0.979 | locus YLL026W, active compounds read low 0.982 | locus YLL041C, strain sdh2, active compounds read low 0.978 | locus YLR027C, strain aat2, active compounds read low 1 | locus YLR039C, strain RIC1, active compounds read low 0.902 | locus YLR058C, strain SHM2, active compounds read low 0.961 | locus YLR102C, strain apc9, active compounds read low 0.979 | locus YLR113W, strain HOG1, active compounds read low 1 | locus YLR221C, strain rsa3, active compounds read low 0.992 | locus YLR258W, strain gsy2, active compounds read low 0.981 | locus YLR262C, strain YPT6 (second series), active compounds read low 0.982 | locus YLR262C, strain YPT6, active compounds read low 0.916 | locus YLR268W, strain sec22, active compounds read low 0.997 | locus YLR320W, strain mms22, active compounds read low 0.982 | locus YLR330W, strain CHS5, active compounds read low 0.983 | locus YLR342W, strain FKS1 (second series), active compounds read low 1.02 | locus YLR342W, strain FKS1, active compounds read low 0.99 | locus YLR357W, strain rsc2, active compounds read low 0.977 | locus YLR370C, strain arc18, active compounds read low 0.987 | locus YLR371W, strain rom2, active compounds read low 0.981 | locus YLR384C, strain iki3, active compounds read low 0.983 | locus YLR418C, strain cdc73, active compounds read low 1 | locus YML016C, strain PPZ1, active compounds read low 0.978 | locus YML032C, strain rad52, active compounds read low 0.945 | locus YML120C, strain ndi1, active compounds read low 0.992 | locus YML124C, strain tub3, active compounds read low 0.994 | locus YMR058W, strain fet3, active compounds read low 0.969 | locus YMR078C, strain ctf18, active compounds read low 0.958 | locus YMR125W, strain sto1, active compounds read low 0.973 | locus YMR129W, active compounds read low 0.993 | locus YMR205C, strain PFK2, active compounds read low 0.977 | locus YMR223W, strain ubp8, active compounds read low 1 | locus YMR231W, strain pep5, active compounds read low 0.968 | locus YMR307W, strain GAS1, active compounds read low 1.01 | locus YNL067W, strain RPL9B, active compounds read low 1.01 | locus YNL071W, strain lat1, active compounds read low 0.979 | locus YNL128W, strain TEP1, active compounds read low 0.945 | locus YNL183C, strain NPR1, active compounds read low 0.972 | locus YNL209W, strain ssb2, active compounds read low 0.989 | locus YNL233W, strain BNI4, active compounds read low 1.02 | locus YNL248C, strain rpa49, active compounds read low 0.967 | locus YNL250W, strain rad50, active compounds read low 0.98 | locus YNL271C, strain bni1, active compounds read low 0.976 | locus YNL298W, strain CLA4, active compounds read low 0.962 | locus YNL307C, strain MCK1, active compounds read low 0.978 | locus YNL322C, strain KRE1 (second series), active compounds read low 0.995 | locus YNL322C, strain KRE1, active compounds read low 0.981 | locus YNR049C, strain mso1, active compounds read low 0.976 | locus YNR052C, strain pop2, active compounds read low 0.989 | locus YOL006C, strain TOP1, active compounds read low 0.934 | locus YOL012C, strain htz1 0.856 | locus YOL147C, strain pex11, active compounds read low 0.969 | locus YOR001W, strain rrp6, active compounds read low 0.962 | locus YOR061W, strain CKA2, active compounds read low 0.964 | locus YOR069W, strain VPS5, active compounds read low 0.988 | locus YOR070C, strain gyp1, active compounds read low 0.982 | locus YOR080W, strain dia2, active compounds read low 0.983 | locus YOR083W, strain WHI5, active compounds read low 0.989 | locus YOR106W, strain vam3, active compounds read low 0.99 | locus YOR136W, strain idh2, active compounds read low 0.971 | locus YOR144C, strain elg1, active compounds read low 0.996 | locus YOR184W, strain ser1, active compounds read low 0.948 | locus YOR231W, strain MKK1, active compounds read low 0.984 | locus YOR265W, strain rbl2, active compounds read low 0.986 | locus YOR270C, strain vph1, active compounds read low 0.925 | locus YOR290C, strain snf2, active compounds read low 1 | locus YOR316C, strain cot1, active compounds read low 0.982 | locus YPL051W, strain arl3, active compounds read low 1.03 | locus YPL078C, strain atp4, active compounds read low 0.985 | locus YPL106C, strain sse1, active compounds read low 0.994 | locus YPL240C, strain hsp82, active compounds read low 0.984 | locus YPL256C, strain CLN2, active compounds read low 0.967 | locus YPR119W, strain clb2, active compounds read low 0.99 | locus YPR141C, strain kar3, active compounds read low 0.988 | locus YPR163C, strain tif3, active compounds read low 0.985 | locus YPR167C, strain met16, active compounds read low 0.982 | strain wtn01, active compounds read low 0.967
